# Reference: PubChem BioAssay (EPA / NIEHS)
# Values joined by “and” are separate entries in the source; they are usually repeats but may differ in a detail not shown here. Equal entries are not always repeated. Records with an inconclusive call do not appear. Some compounds were tested as several samples or in several runs, with calls that do not always agree. Active and inactive are the calls of the source. How the source made its calls, unless noted: active means hit-call score of the fitted dose curve at least 0.9, where 1 is the maximum; inconclusive means response in the unintended direction; inactive means score below 0.9.
# What was measured:
# [1] = tested on: frog Estrogen Receptor (ER), gene 398734; assay: ATG_frER1_XSP2: Attagene TRANS-FACTORIAL Multi-Species (XSP2) HepG2 Assay for frog Estrogen Receptor (ER) (AID 2283821);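 further: hits raise reporter mRNA above DMSO baseline so potency means agonist or activator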
# How it was run: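 Steps: transfect HepG2 with multiple reporter transcription units; treat with chemical for 24 h; isolate RNA, reverse-transcribe, PCR-amplify, label with 6-FAM, digest with HpaI; resolve fragments by capillary electrophoresis. Signal is scored against DMSO.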
# [2] = tested on: frog Estrogen Receptor (ER2), gene 100174814; assay: ATG_frER2_XSP2: Attagene TRANS-FACTORIAL Multi-Species (XSP2) HepG2 Assay for frog Estrogen Receptor (ER2) (AID 2283828)
# How it was run: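 Multiplexed transactivation in HepG2: frog estrogen receptor fused to Gal4 drives a UAS reporter. Signal is reporter mRNA after 24 h treatment.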
# [3] = tested on: zebrafish Peroxisome Proliferator-activated Receptor gamma (PPARg), gene 557037; assay: ATG_zfPPARg_XSP2: Attagene TRANS-FACTORIAL Multi-Species (XSP2) HepG2 Assay for zebrafish Peroxisome Proliferator-activated Receptor gamma (PPARg) (AID 2283833);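 further: actives increase reporter signal over DMSO so AC50 reflects activation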
# How it was run: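 Multi-species TRANS format in HepG2, 24 h dosing; medium also contained 3 nM 6-alpha-fluorotestosterone and 1.5 nM norgestrel to stimulate androgen receptor. Zebrafish PPARg-GAL4 induced reporter mRNA was measured by RT-PCR/capillary electrophoresis.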
# [4] = ATG_M_61_XSP2: Attagene TRANS-FACTORIAL Multi-Species (XSP2) HepG2 Assay for M61 Transcription Factor (Internal Marker) (AID 2283835; active means hit-call score of the fitted dose curve at least 0.9, where 1 is the maximum; inactive means score below 0.9;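 further: active means a rise in signal above the DMSO baseline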)
# How it was run: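 First, HepG2 cells are transfected with reporter units under GAL4-UAS control. Next, chemicals are applied for 24 h. Then total RNA is reverse-transcribed, amplified, fluorescently labelled and sized by capillary electrophoresis, with gain of signal scored against DMSO.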
# [5] = molecular target: zebrafish Thyroid Hormone Receptor beta (TRb), thrb (gene 30607) (UniProt Q9PVE4); assay: ATG_zfTRb_XSP2: Attagene TRANS-FACTORIAL Multi-Species (XSP1) HepG2 Assay for zebrafish Thyroid Hormone Receptor beta (TRb) (AID 2283836);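 on AC50: potency for induction of reporter signal above DMSO so agonist direction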
# How it was run: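 HepG2 cells transiently transfected with multiplexed GAL4-UAS reporter units expressing chimeric NR-Gal4 proteins; read 24 h after dosing. Reporter mRNA quantified by RT-PCR, 6-FAM labelling, HpaI digest and capillary electrophoresis; gain of signal fitted relative to DMSO.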
# [6] = tested on: turtle Androgen Receptor (AR), gene 101947425; assay: ATG_trAR_XSP2: Attagene TRANS-FACTORIAL Multi-Species (XSP2) HepG2 Assay for turtle Androgen Receptor (AR) (AID 2283815);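 on AC50: potency for gain of reporter signal meaning activation above DMSO baseline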
# How it was run: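 HepG2 cells transiently transfected with GAL4-UAS reporter units for chimeric NR-Gal4 receptors; 24 h dosing in presence of 3 nM 6-alpha-fluorotestosterone and 1.5 nM norgestrel. Reporter mRNA by RT-PCR and capillary electrophoresis, gain of signal versus DMSO.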
# [7] = tested on: zebrafish Estrogen Receptor (ER2a), gene 317734; assay: ATG_zfER2a_XSP2: Attagene TRANS-FACTORIAL Multi-Species (XSP2) HepG2 Assay for zebrafish Estrogen Receptor (ER2a) (AID 2283818);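 further: hits raise reporter mRNA so AC50 reflects activation of zebrafish ER2a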
# How it was run: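 HepG2 cells transiently transfected with GAL4-UAS reporter units and chimeric zebrafish ER2a-Gal4, exposed 24 h; medium contains 3 nM 6-alpha-fluorotestosterone and 1.5 nM norgestrel. Reporter mRNA quantified by RT-PCR, HpaI digestion, capillary electrophoresis; gain versus DMSO.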
# [8] = tested on: chicken Androgen Receptor (AR), gene 422165; assay: ATG_chAR_XSP2: Attagene TRANS-FACTORIAL Multi-Species (XSP2) HepG2 Assay for chicken Androgen Receptor (AR) (AID 2283819);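 further: hits raise reporter mRNA above DMSO so potency is for activation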
# How it was run: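 HepG2 cells transiently transfected with chicken AR–GAL4 chimeric reporter constructs, stimulated with 3 nM 6-alpha-fluorotestosterone plus 1.5 nM norgestrel, dosed 24 h. Reporter mRNA quantified by RT-PCR and capillary electrophoresis; gain of signal fitted versus DMSO.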
# [9] = ATG_M_19_XSP2: Attagene TRANS-FACTORIAL Multi-Species (XSP2) HepG2 Assay for M32 Transcription Factor (Internal Marker) (AID 2283822)
# How it was run: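 Internal background marker in a multi-species nuclear receptor TRANS panel: transfected HepG2 cells exposed 24 h, with 3 nM 6-alpha-fluorotestosterone and 1.5 nM norgestrel present. Readout is RT-PCR of reporter transcripts resolved by capillary electrophoresis, gain-of-signal versus DMSO.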
# [10] = tested on: zebrafish Estrogen Receptor (ER2b), gene 317733; assay: ATG_zfER2b_XSP2: Attagene TRANS-FACTORIAL Multi-Species (XSP2) HepG2 Assay for zebrafish Estrogen Receptor (ER2b) (AID 2283823);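 further: fitted upward as reporter gain over DMSO so potency reflects activation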
# How it was run: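 Cells used were HepG2, transiently transfected with chimeric nuclear receptor-Gal4 reporter units. After 24 h of chemical treatment, reporter transcripts were amplified by RT-PCR, labelled and sized by capillary electrophoresis, with induction analysed relative to DMSO.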
# [11] = tested on: zebrafish Androgen Receptor (AR), gene 100005148; assay: ATG_zfAR_XSP2: Attagene TRANS-FACTORIAL Multi-Species (XSP2) HepG2 Assay for zebrafish Androgen Receptor (AR) (AID 2283825);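 further: hits raise reporter mRNA above DMSO so AC50 reflects agonist-type gain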
# How it was run: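 Zebrafish AR–GAL4 chimera transiently expressed with GAL4-UAS reporter in HepG2 cells, co-stimulated with 3 nM 6-alpha-fluorotestosterone and 1.5 nM norgestrel; 24 h dosing, reporter mRNA read by RT-PCR/capillary electrophoresis versus DMSO.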
# [12] = molecular target: Peroxisome proliferator-activated receptor gamma (Homo sapiens) (UniProt P37231); assay: ATG_hPPARg_XSP2: Attagene TRANS-FACTORIAL Multi-Species (XSP2) HepG2 Assay for human Peroxisome Proliferator-activated Receptor gamma (PPARg) (AID 2283829);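 further: actives raise reporter mRNA above DMSO so AC50 reflects PPARg activation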
# How it was run: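 After transfecting HepG2 with GAL4-UAS reporter constructs, cells are dosed for 24 h; total RNA is reverse-transcribed, PCR-amplified, FAM-labeled, HpaI-digested and resolved by capillary electrophoresis. Activity is measured as mRNA induction relative to DMSO.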
# [13] = molecular target: mouse Peroxisome Proliferator-activated Receptor gamma (PPARg), Pparg (gene 19016) (UniProt P37238); assay: ATG_mPPARg_XSP2: Attagene TRANS-FACTORIAL Multi-Species (XSP2) HepG2 Assay for mouse Peroxisome Proliferator-activated Receptor gamma (PPARg) (AID 2283830);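 further: hits are gains in reporter mRNA above DMSO so AC50 marks activation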
# How it was run: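 HepG2 cells transiently transfected with GAL4-UAS reporter units for chimeric NR-Gal4 proteins including mouse PPARg, exposed 24 h; medium contained 3 nM 6-alpha-fluorotestosterone and 1.5 nM norgestrel. Reporter mRNA quantified by RT-PCR, HpaI digestion and capillary electrophoresis, vs DMSO.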
# [14] = molecular target: zebrafish Thyroid Hormone Receptor alpha (TRa), thraa (gene 30670) (UniProt Q98867); assay: ATG_zfTRa_XSP2: Attagene TRANS-FACTORIAL Multi-Species (XSP1) HepG2 Assay for zebrafish Thyroid Hormone Receptor alpha (TRa) (AID 2283832);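 further: actives raise zebrafish TRa-Gal4 reporter transcript above DMSO baseline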
# How it was run: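 HepG2 cells transiently transfected with multiplexed GAL4-UAS reporter units expressing chimeric NR-Gal4 proteins; 24 h after dosing, reporter mRNA measured by RT-PCR, FAM labelling, HpaI digestion and capillary electrophoresis; gain of signal versus DMSO baseline.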
# [15] = tested on: turtle Thyroid Hormone Receptor, alpha (TRa), gene 101949057; assay: ATG_trTRa_XSP2: Attagene TRANS-FACTORIAL Multi-Species (XSP1) HepG2 Assay for turtle Thyroid Hormone Receptor, alpha (TRa) (AID 2283834);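 further: hits raise reporter mRNA over the DMSO baseline so AC50 marks activators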
# How it was run: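 Transfection of HepG2 with multiple reporter transcription units, then chemical dosing for 24 h. Total RNA was reverse-transcribed, reporter sequences PCR-amplified and FAM-labelled, then sized by capillary electrophoresis. DMSO served as baseline.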
# [16] = molecular target: zebrafish Estrogen Receptor (ER1), esr1 (gene 259252) (UniProt P57717); assay: ATG_zfER1_XSP2: Attagene TRANS-FACTORIAL Multi-Species (XSP2) HepG2 Assay for zebrafish Estrogen Receptor (ER1) (AID 2283816)
# How it was run: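 HepG2 cells transiently transfected with a GAL4-UAS reporter and a chimeric zebrafish ER1-Gal4 construct, dosed 24 h. Reporter mRNA quantified by RT-PCR, labelling, HpaI digestion and capillary electrophoresis, relative to DMSO.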
# [17] = molecular target: chicken Estrogen Receptor (ERa), ESR1 (gene 396099) (UniProt P06212); assay: ATG_chERa_XSP2: Attagene TRANS-FACTORIAL Multi-Species (XSP2) HepG2 Assay for chicken Estrogen Receptor (ERa) (AID 2283817);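 further: actives raise reporter signal above DMSO so AC50 reflects ER activation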
# How it was run: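 Transient MRTU transfection of HepG2 → 24 h chemical dosing → TriZol RNA, oligo(dT) RT → PCR, 6-FAM primer extension, HpaI digest → CE quantitation of chicken ERa-Gal4-driven reporter mRNA. Positive direction vs DMSO.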
# [18] = tested on: frog Androgen Receptor (AR), gene 399456; assay: ATG_frAR_XSP2: Attagene TRANS-FACTORIAL Multi-Species (XSP2) HepG2 Assay for frog Androgen Receptor (AR) (AID 2283824);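 further: actives raise reporter signal above DMSO so AC50 reflects agonist-like induction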
# How it was run: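 HepG2 cells transiently transfected with GAL4-UAS reporter units and frog (Xenopus laevis) AR-Gal4 chimera; reporter mRNA measured 24 h after dosing by RT-PCR and capillary electrophoresis. Gain of signal fitted relative to DMSO baseline.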
# [19] = molecular target: Nuclear receptor subfamily 1 group I member 2 (Mus musculus) (UniProt O54915); assay: ATG_mPXR_XSP2: Attagene TRANS-FACTORIAL Multi-Species (XSP1) HepG2 Assay for mouse Pregnane X Receptor (PXR) (AID 2283831)
# How it was run: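 Reporter transcripts were quantified by RT-PCR, FAM primer extension, HpaI digestion and capillary electrophoresis after 24 h of chemical exposure in transiently transfected HepG2 cells carrying chimeric receptor-GAL4 constructs; DMSO served as baseline.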
# [20] = molecular target: human Androgen Receptor (AR), AR (gene 367) (UniProt P10275); assay: ATG_hAR_XSP2: Attagene TRANS-FACTORIAL Multi-Species (XSP2) HepG2 Assay for human Androgen Receptor (AR) (AID 2283820)
# How it was run: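 HepG2 cells transiently transfected with GAL4-UAS reporter units driven by chimeric NR-Gal4 proteins, stimulated with 3 nM 6-alpha-fluorotestosterone plus 1.5 nM norgestrel. Reporter mRNA quantified 24 h after dosing by RT-PCR and capillary electrophoresis; gain-of-signal versus DMSO.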
# mouse Peroxisome Proliferator-activated Receptor gamma (PPARg), Pparg (gene 19016), sequence (P37238 whole entry, looked up, the tested form may be a part): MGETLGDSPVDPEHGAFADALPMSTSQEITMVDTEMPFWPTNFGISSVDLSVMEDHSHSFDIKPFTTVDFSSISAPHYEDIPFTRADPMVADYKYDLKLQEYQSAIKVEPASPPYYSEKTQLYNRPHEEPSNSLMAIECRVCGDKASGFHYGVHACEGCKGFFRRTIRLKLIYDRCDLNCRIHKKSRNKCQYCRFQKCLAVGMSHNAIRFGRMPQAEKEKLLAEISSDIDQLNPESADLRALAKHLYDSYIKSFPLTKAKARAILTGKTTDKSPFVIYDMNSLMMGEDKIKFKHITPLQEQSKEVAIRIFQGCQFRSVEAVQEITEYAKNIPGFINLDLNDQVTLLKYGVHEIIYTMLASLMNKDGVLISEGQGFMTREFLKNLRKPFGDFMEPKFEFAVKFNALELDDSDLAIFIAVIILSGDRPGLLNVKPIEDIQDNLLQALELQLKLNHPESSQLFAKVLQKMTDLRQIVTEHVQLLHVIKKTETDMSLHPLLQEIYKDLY
# Peroxisome proliferator-activated receptor gamma (Homo sapiens), sequence (P37231 whole entry, looked up, the tested form may be a part): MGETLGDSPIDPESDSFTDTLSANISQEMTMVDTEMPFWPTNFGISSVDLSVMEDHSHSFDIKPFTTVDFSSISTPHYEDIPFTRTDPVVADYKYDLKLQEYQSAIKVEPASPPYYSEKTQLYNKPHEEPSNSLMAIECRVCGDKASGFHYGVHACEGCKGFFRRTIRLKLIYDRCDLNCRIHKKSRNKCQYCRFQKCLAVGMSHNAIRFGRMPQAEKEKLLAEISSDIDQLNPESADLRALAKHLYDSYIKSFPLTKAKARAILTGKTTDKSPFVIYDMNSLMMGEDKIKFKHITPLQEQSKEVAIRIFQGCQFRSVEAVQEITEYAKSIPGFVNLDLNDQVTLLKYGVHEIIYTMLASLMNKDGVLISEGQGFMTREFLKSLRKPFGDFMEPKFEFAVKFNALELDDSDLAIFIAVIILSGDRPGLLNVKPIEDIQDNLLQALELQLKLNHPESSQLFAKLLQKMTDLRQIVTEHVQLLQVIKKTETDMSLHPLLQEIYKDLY
# zebrafish Thyroid Hormone Receptor beta (TRb), thrb (gene 30607), sequence (Q9PVE4 whole entry, looked up, the tested form may be a part): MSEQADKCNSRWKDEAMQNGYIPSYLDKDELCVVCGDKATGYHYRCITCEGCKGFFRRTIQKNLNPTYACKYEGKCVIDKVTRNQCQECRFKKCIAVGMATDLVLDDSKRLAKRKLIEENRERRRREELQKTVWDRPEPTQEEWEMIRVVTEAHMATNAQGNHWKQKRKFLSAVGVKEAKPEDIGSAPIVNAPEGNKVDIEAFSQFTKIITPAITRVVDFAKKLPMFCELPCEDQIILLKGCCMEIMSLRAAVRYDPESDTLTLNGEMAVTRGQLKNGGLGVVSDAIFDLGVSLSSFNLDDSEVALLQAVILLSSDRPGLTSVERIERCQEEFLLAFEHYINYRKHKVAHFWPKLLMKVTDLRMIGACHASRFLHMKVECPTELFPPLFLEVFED
# zebrafish Thyroid Hormone Receptor alpha (TRa), thraa (gene 30670), sequence (Q98867 whole entry, looked up, the tested form may be a part): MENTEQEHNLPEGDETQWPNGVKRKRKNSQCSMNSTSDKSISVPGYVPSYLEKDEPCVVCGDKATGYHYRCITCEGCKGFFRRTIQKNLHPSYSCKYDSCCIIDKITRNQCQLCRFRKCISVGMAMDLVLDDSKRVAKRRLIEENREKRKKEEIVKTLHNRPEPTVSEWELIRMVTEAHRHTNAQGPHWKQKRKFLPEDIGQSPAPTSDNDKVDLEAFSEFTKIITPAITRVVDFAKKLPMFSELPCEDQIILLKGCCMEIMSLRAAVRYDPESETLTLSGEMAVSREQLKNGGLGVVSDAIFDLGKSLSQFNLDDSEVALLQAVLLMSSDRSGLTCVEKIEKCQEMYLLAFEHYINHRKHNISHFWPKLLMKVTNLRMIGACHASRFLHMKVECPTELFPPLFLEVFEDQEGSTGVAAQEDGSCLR
# chicken Estrogen Receptor (ERa), ESR1 (gene 396099), sequence (P06212 whole entry, looked up, the tested form may be a part): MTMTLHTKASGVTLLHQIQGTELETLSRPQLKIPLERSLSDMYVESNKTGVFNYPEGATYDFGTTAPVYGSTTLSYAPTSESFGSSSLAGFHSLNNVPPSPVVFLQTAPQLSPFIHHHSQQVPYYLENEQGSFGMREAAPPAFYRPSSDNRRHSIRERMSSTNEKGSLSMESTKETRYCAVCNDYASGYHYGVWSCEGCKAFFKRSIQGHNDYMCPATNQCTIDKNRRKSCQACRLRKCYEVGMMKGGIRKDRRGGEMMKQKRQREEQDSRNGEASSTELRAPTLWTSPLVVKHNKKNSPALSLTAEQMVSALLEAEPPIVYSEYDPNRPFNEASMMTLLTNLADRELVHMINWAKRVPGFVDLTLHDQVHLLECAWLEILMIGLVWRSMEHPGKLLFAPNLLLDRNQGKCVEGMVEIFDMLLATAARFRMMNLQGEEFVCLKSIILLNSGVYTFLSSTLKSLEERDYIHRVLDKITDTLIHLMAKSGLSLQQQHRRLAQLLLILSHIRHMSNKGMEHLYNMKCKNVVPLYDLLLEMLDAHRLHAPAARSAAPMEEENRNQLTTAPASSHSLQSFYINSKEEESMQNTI
# zebrafish Estrogen Receptor (ER1), esr1 (gene 259252), sequence (P57717 whole entry, looked up, the tested form may be a part): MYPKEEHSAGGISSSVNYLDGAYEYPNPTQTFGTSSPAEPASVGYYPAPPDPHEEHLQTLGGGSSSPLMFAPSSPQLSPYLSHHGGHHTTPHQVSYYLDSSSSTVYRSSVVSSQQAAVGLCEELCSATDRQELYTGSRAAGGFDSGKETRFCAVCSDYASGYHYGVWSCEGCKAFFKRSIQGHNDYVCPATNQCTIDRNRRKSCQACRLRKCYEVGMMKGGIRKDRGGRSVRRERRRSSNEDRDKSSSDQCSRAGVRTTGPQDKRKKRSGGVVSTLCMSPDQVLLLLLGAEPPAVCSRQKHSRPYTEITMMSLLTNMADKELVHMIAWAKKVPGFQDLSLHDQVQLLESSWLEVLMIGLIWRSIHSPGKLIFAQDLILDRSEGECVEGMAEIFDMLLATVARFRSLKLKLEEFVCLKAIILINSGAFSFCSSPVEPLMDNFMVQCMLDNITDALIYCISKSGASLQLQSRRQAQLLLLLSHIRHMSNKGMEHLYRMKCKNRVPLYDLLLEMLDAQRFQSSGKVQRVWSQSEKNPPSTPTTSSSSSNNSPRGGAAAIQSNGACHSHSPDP
# Nuclear receptor subfamily 1 group I member 2 (Mus musculus), sequence (O54915 whole entry, looked up, the tested form may be a part): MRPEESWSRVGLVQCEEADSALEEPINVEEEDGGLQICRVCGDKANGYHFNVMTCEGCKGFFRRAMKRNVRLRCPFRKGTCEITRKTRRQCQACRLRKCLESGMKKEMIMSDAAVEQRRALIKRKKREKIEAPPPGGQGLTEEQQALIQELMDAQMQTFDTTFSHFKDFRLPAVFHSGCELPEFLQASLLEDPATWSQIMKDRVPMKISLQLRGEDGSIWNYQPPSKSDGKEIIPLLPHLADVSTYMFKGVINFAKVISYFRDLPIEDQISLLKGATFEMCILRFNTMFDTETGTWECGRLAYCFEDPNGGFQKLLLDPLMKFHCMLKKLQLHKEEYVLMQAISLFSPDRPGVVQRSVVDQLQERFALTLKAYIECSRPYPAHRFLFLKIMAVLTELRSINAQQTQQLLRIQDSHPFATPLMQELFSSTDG
# human Androgen Receptor (AR), AR (gene 367), sequence (P10275 whole entry, looked up, the tested form may be a part): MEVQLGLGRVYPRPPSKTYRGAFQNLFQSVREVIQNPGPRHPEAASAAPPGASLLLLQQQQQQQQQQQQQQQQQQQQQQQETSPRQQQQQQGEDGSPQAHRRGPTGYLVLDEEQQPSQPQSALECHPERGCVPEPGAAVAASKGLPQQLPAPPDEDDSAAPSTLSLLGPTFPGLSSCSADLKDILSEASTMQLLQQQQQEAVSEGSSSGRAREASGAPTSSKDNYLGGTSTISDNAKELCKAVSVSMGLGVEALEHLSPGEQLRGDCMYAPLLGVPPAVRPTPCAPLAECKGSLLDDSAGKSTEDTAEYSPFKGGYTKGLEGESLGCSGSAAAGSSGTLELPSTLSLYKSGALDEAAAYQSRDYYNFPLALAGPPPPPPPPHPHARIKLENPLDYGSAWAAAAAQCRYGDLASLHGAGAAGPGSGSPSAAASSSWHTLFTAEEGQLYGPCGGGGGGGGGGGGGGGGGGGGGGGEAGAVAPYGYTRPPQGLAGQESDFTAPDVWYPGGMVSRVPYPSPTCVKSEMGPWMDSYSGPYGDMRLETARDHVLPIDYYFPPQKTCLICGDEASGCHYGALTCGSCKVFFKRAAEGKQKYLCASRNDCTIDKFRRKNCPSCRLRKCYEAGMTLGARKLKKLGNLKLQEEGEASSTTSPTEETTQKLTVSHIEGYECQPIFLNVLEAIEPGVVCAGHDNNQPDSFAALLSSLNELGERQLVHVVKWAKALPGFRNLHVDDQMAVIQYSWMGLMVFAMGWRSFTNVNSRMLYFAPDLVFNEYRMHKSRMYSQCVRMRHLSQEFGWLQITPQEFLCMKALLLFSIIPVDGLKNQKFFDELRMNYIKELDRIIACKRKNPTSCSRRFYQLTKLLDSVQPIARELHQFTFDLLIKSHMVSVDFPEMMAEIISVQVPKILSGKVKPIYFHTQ
smiles,measurement,setting,value
CN(CCOc1ccc(CC2SC(=O)NC2=O)cc1)c1ccccn1 (stereo not given),outcome,[1],inactive
same,outcome,[2],inactive
same,outcome,[3],inactive
same,outcome,[4],inactive
same,outcome,[5],inactive
CN(C)C(=N)N=C(N)N,outcome,[6],inactive
same,outcome,[7],inactive
same,outcome,[8],inactive
same,outcome,[9],inactive
same,outcome,[10],inactive
same,outcome,[11],inactive
same,outcome,[2],inactive
same,outcome,[12],inactive
same,outcome,[13],inactive
same,outcome,[14],inactive
same,outcome,[3],inactive
same,outcome,[15],inactive
same,outcome,[5],inactive
O=C(Oc1ccccc1)c1ccc(O)cc1,outcome,[6],inactive
same,AC50,[16],58.3 µM (active)
same,outcome,[16],inactive
same,AC50,[17],27.8 µM (active)
same,outcome,[17],inactive
same,AC50,[7],63.9 µM (active) and 27.7 µM (active)
same,outcome,[8],inactive
same,AC50,[1],27.2 µM (active)
same,outcome,[1],inactive
same,outcome,[9],inactive
same,AC50,[10],51.2 µM (active) and 4.93 µM (active)
same,outcome,[18],inactive
same,outcome,[11],inactive
same,AC50,[2],72.4 µM (active) and 4.8 µM (active)
same,AC50,[12],100 µM (active)
same,outcome,[12],inactive
same,AC50,[13],68.1 µM (active)
same,outcome,[13],inactive
same,AC50,[19],33.2 µM (active)
same,outcome,[14],inactive
same,outcome,[3],inactive
same,outcome,[15],inactive
same,outcome,[5],inactive
O=c1cc(-c2ccccc2)oc2cc(O)cc(O)c12,AC50,[6],1.41 µM (active)
same,AC50,[16],6.38 µM (active)
same,outcome,[16],inactive
same,AC50,[17],7.18 µM (active) and 2.51 µM (active)
same,AC50,[7],6.82 µM (active) and 2.26 µM (active)
same,AC50,[8],1.51 µM (active)
same,outcome,[8],inactive
same,AC50,[20],23.8 µM (active)
same,outcome,[20],inactive
same,outcome,[1],inactive
same,AC50,[10],14.2 µM (active) and 5.28 µM (active)
same,AC50,[18],1.19 µM (active)
same,outcome,[18],inactive
same,AC50,[2],4.67 µM (active) and 2.26 µM (active)
same,AC50,[13],7.92 µM (active) and 1.57 µM (active)
same,AC50,[19],12.3 µM (active) and 25.9 µM (active)
same,outcome,[14],inactive
same,outcome,[3],inactive
same,outcome,[15],inactive
same,outcome,[4],inactive
same,AC50,[5],100 µM (active)
same,outcome,[5],inactive
CCCCCCCCCCCCN,outcome,[6],inactive
same,outcome,[16],inactive
same,AC50,[17],48.3 µM (active)
same,AC50,[7],46.7 µM (active)
same,outcome,[7],inactive
same,outcome,[8],inactive
same,outcome,[1],inactive
same,outcome,[9],inactive
same,outcome,[10],inactive
same,outcome,[18],inactive
same,AC50,[2],55.1 µM (active)
same,AC50,[12],30 µM (active) and 11.9 µM (active)
same,AC50,[13],46.2 µM (active) and 37.7 µM (active)
same,outcome,[19],inactive
same,outcome,[3],inactive
same,outcome,[15],inactive
same,outcome,[5],inactive
